Inconclusive results are not listed. A call without a number means that no potency is given here. Active and inactive are the calls of the source. Calls come from the whole dose curve; as a rule, active = well fitted curve in the direction sought with a large enough effect; inconclusive = small, poorly fitted or top-dose-only effect, or another doubt; inactive = no such curve, though single readings can be large; an effect the other way counts as inactive or inconclusive.
Legend:
[1] = molecular target: Glutathione peroxidase 1 (Homo sapiens) (UniProt P07203); experiment: Primary qHTS Assay for Inhibitors of Recombinant Selenoprotein Glutathione Peroxidase 1 (GPX1) (AID 1845191); note: nearly all actives have a fitted effect of over 65% in size; note: potency is the fitted concentration of half-maximal effect
Sequence of Glutathione peroxidase 1 (Homo sapiens) (P07203 whole entry, looked up): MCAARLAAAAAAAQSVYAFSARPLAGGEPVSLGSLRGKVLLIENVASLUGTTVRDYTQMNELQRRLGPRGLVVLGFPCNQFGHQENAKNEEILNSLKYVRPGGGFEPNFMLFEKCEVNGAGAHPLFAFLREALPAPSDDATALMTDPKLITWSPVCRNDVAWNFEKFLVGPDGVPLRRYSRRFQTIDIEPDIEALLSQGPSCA
How it was run: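 GR-coupled readout: NADPH consumption tracked by fluorescence, ex 340/em 450 nm, at t=0 and after 15 min at RT. Final mix 10 nM GPX1, 1 mM GSH, 0.5 mM CHP, 0.5 mM NADPH, 100 nM GR, 0.01% BSA, following 30 min enzyme–compound preincubation.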

[2] = molecular target: Phospholipid hydroperoxide glutathione peroxidase GPX4 (Homo sapiens) (UniProt P36969); experiment: Primary qHTS Assay for Inhibitors of Recombinant Selenoprotein Glutathione Peroxidase 4 (GPX4) (AID 1845192); note: nearly all actives have a fitted effect of over 65% in size
Sequence of Phospholipid hydroperoxide glutathione peroxidase GPX4 (Homo sapiens) (P36969 whole entry, looked up): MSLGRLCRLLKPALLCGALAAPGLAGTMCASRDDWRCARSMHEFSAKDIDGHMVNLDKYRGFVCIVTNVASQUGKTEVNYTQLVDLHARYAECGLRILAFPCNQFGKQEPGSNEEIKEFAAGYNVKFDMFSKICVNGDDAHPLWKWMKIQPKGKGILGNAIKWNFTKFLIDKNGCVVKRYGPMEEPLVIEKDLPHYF
How it was run: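 Steps: GPX4 plus compound, 30 min RT; add GR/GSH/NADPH master mix; start with cumene hydroperoxide; read 340/450 nm fluorescence at 0 and 15 min. Finals were 200 nM GPX4, 1 mM GSH, 0.5 mM CHP, 0.5 mM NADPH, 100 nM GR.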

[3] = molecular target: Luciferin 4-monooxygenase (Photinus pyralis) (UniProt P08659); experiment: Primary firefly luciferase (FLuc) qHTS assay for identification of artifact compounds. (AID 1845220); details: outcome: dose series up to 54.1 µM unless noted; note: nearly all actives have a fitted effect of over 60% in size
How it was run: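 D-luciferin and ATP (10 uM each, final) in Tris acetate buffer pH 7.6 were incubated with compounds for 15 min at room temperature. The reaction was started with 10 nM Photinus pyralis luciferase and luminescence read after 5 min. Percent inhibition was fitted to a 4-parameter Hill equation.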

[4] = Primary fluorescence-based thiol-reactive (MSTI) qHTS assay for identification of artifact compounds. (AID 1845221); note: nearly all actives have a fitted effect of over 65% in size; note: potency is the fitted concentration of half-maximal effect
How it was run: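 qHTS titration of compound; 4 uM MSTI, PBS pH 7.4, 2% DMSO; 1 h RT, dark; fluorescence 525/598 nm; normalized to Acetyl-MSTI and MSTI; 4-parameter Hill fit.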

[5] = Primary redox qHTS assay for identification of artifact compounds. (AID 1845223)
How it was run: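 Redox-cycling detection via DTT (250 uM final) oxidation coupled to Amplex Red (25 uM)/HRP (250 mU/mL) in HBSS. 15 min preincubation plus 30 min after DTT, room temperature. Ex/Em 525/598 nm; 4-parameter Hill fit against DMSO and 10 uM DA3003.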

[6] = Quantitative High-Throughput drug screen in 47 multiple myeloma cell lines against the NCATS MIPE library collection: FR4_PLB cell viability assay (AID 1918924; note: nearly all actives have a fitted effect of over 35% in size; note: potency is the fitted concentration of half-maximal effect)
How it was run: (§1)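 We plated 500 myeloma cells per well, pinned in MIPE 4.0 compounds, and incubated for 48 hours at 37C. ATP was then quantified with CellTiter-Glo, with DMSO and media-only wells defining 100% and 0%.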

[7] = Quantitative High-Throughput drug screen in 47 multiple myeloma cell lines against the NCATS MIPE library collection: Delta47_JCRB cell viability assay (AID 1918925; note: nearly all actives have a fitted effect of over 45% in size; note: potency is the fitted concentration of half-maximal effect)
How it was run: (§2)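 Steps: seed 500 cells per well; pin-transfer MIPE 4.0 library; incubate 48 h at 37C, 5% CO2, humidified; add CellTiter-Glo, 5 min room temperature; read luminescence.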

[8] = Quantitative High-Throughput drug screen in 47 multiple myeloma cell lines against the NCATS MIPE library collection: AMO1_DSMZ cell viability assay (AID 1918927; note: nearly all actives have a fitted effect of over 30% in size; note: potency is the fitted concentration of half-maximal effect)
How it was run: as §2

[9] = Quantitative High-Throughput drug screen in 47 multiple myeloma cell lines against the NCATS MIPE library collection: ARP1_JJKsccF8 cell viability assay (AID 1918928; note: nearly all actives have a fitted effect of over 40% in size; note: potency is the fitted concentration of half-maximal effect)
How it was run: (§3)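 Cell viability inhibition in this qHTS is measured via ATP content (CellTiter-Glo) after 48 h drug exposure at 37 °C. Wells hold 500 cells; DMSO-treated wells define 100% and medium-only wells 0%.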

[10] = Quantitative High-Throughput drug screen in 47 multiple myeloma cell lines against the NCATS MIPE library collection: ARD_JJKsccE7 cell viability assay (AID 1918929; note: potency is the fitted concentration of half-maximal effect)
How it was run: as §2

[11] = Quantitative High-Throughput drug screen in 47 multiple myeloma cell lines against the NCATS MIPE library collection: Karpas620_DSMZ cell viability assay (AID 1918959); note: nearly all actives have a fitted effect of over 30% in size; note: potency is the fitted concentration of half-maximal effect
How it was run: as §1

[12] = Quantitative High-Throughput drug screen in 47 multiple myeloma cell lines against the NCATS MIPE library collection: KMM1_JCRB cell viability assay (AID 1918960); note: nearly all actives have a fitted effect of over 30% in size; note: potency is the fitted concentration of half-maximal effect
How it was run: as §3

[13] = Quantitative High-Throughput drug screen in 47 multiple myeloma cell lines against the NCATS MIPE library collection: KHM11_PLB cell viability assay (AID 1918962); note: nearly all actives have a fitted effect of over 35% in size; note: potency is the fitted concentration of half-maximal effect
How it was run: as §1

[14] = Quantitative High-Throughput drug screen in 47 multiple myeloma cell lines against the NCATS MIPE library collection: JIM3_ECACC cell viability assay (AID 1918963; note: nearly all actives have a fitted effect of over 35% in size; note: potency is the fitted concentration of half-maximal effect)
How it was run: as §1

[15] = Quantitative High-Throughput drug screen in 47 multiple myeloma cell lines against the NCATS MIPE library collection: INA6_PLB cell viability assay (AID 1918965; note: nearly all actives have a fitted effect of over 55% in size; note: potency is the fitted concentration of half-maximal effect)
How it was run: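 Viability readout: CellTiter-Glo luminescence following 5 min room-temperature incubation with reagent. Prior exposure: 48 h, 37C, humidified 5% CO2, 500 cells per well.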

[16] = Quantitative High-Throughput drug screen in 47 multiple myeloma cell lines against the NCATS MIPE library collection: JJN3_DSMZ cell viability assay (AID 1918966; note: nearly all actives have a fitted effect of over 50% in size; note: potency is the fitted concentration of half-maximal effect)
How it was run: as §2

[17] = system: Nanoluciferase (engineered Oplophorus gracilirostris luciferase); experiment: Primary Nanoluciferase (NLuc) qHTS assay for identification of artifact compounds. (AID 1845222); note: series mostly up to about 54 µM
How it was run: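 Diluted conditioned medium from NLuc-expressing S16 cells treated with compounds for 15 min at room temperature, then Nano-Glo substrate added; luminescence read after 5 min. Percent inhibition versus no-enzyme and DMSO controls fitted to 4-parameter Hill equation.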

[18] = Quantitative High-Throughput drug screen in 47 multiple myeloma cell lines against the NCATS MIPE library collection: EJM_DSMZ cell viability assay (AID 1918926; note: nearly all actives have a fitted effect of over 30% in size; note: potency is the fitted concentration of half-maximal effect)
How it was run: as §2

[19] = Quantitative High-Throughput drug screen in 47 multiple myeloma cell lines against the NCATS MIPE library collection: JIM1_ECACC cell viability assay (AID 1918964; note: potency is the fitted concentration of half-maximal effect)
How it was run: as §2

Compound: CN1CCN(c2ccc([N+](=O)[O-])c3no[n+]([O-])c23)CC1
- Potency [1]: 18300 nM (active)
- Potency [2]: inactive
- outcome [3]: inactive
- Potency [4]: 11900 nM (active)
- outcome [5]: inactive
- Potency [6]: 20900 nM (active)
- Potency [7]: 8330 nM (active)
- Potency [8]: 16600 nM (active)
- Potency [9]: 9350 nM (active)
- Potency [10]: 23500 nM (active)
- Potency [11]: 20900 nM (active)
- Potency [12]: 20900 nM (active)
- Potency [13]: 14800 nM (active)
- Potency [14]: 23500 nM (active)
- Potency [15]: 13200 nM (active)
- Potency [16]: 18700 nM (active)

Compound: Cc1ccccc1-n1c(Cn2cnc3c(N)ncnc32)nc2cccc(C)c2c1=O
- Potency [1]: inactive
- Potency [2]: inactive
- outcome [3]: inactive
- Potency [4]: inactive
- outcome [17]: inactive
- outcome [5]: inactive
- Potency [6]: 6620 nM (active)
- Potency [7]: 105 nM (active)
- Potency [18]: 4180 nM (active)
- Potency [8]: 833 nM (active)
- Potency [9]: 132 nM (active)
- Potency [11]: 4180 nM (active)
- Potency [14]: 1050 nM (active)
- Potency [15]: 935 nM (active)
- Potency [16]: 833 nM (active)

Compound: O=C(O)CNC(=O)c1c(O)c2ccccc2n(Cc2ccccc2)c1=O
- Potency [1]: inactive
- Potency [2]: inactive
- outcome [3]: inactive
- outcome [17]: inactive
- outcome [5]: inactive
- Potency [6]: inactive
- Potency [7]: inactive
- Potency [18]: inactive
- Potency [8]: inactive
- Potency [9]: inactive
- Potency [10]: inactive
- Potency [11]: inactive
- Potency [12]: inactive
- Potency [14]: inactive
- Potency [19]: inactive

Compound: CCN(CC)C(=O)c1ccc(C2=CC3(CCNCC3)Oc3cccc(O)c32)cc1
- Potency [1]: inactive
- Potency [2]: inactive
- outcome [3]: inactive
- Potency [4]: inactive
- outcome [17]: inactive
- outcome [5]: inactive
- Potency [7]: inactive
- Potency [18]: inactive
- Potency [8]: inactive
- Potency [10]: inactive
- Potency [11]: inactive
- Potency [14]: inactive
- Potency [15]: inactive

Compound: CCCC[N+]1(C)[C@H]2CC(OC(=O)[C@H](CO)c3ccccc3)C[C@H]1[C@H]1O[C@H]12 (stereo not given in full)
- Potency [1]: inactive
- Potency [2]: inactive
- Potency [6]: inactive
- Potency [7]: inactive
- Potency [10]: inactive
- Potency [11]: inactive
- Potency [12]: inactive
- Potency [13]: inactive
- Potency [14]: inactive
- Potency [19]: inactive
- Potency [15]: 2350 nM (active)
- Potency [16]: inactive

Compound: N=c1c2c(-c3ccccc3)c(-c3ccccc3)n(Cc3ccccc3)c2ncn1C1CCC(O)CC1 (stereo not given)
- Potency [1]: inactive
- Potency [2]: inactive
- Potency [7]: 166 nM (active)
- Potency [8]: 526 nM (active)
- Potency [9]: 14800 nM (active)
- Potency [10]: 8330 nM (active)
- Potency [11]: 9350 nM (active)
- Potency [12]: 662 nM (active)
- Potency [14]: 743 nM (active)
- Potency [19]: 833 nM (active)
- Potency [15]: 209 nM (active)
- Potency [16]: 18700 nM (active)

Compound: CCNC(=O)C[C@@H]1N=C(c2ccc(Cl)cc2)c2cc(OC)ccc2-n2c(C)nnc21
- Potency [1]: inactive
- Potency [2]: inactive
- outcome [3]: inactive
- Potency [4]: inactive
- outcome [5]: inactive
- Potency [7]: 418 nM (active)
- Potency [18]: 1050 nM (active)
- Potency [8]: 372 nM (active)
- Potency [9]: 372 nM (active)
- Potency [10]: 264 nM (active)
- Potency [11]: 1050 nM (active)
- Potency [14]: 6620 nM (active)
- Potency [19]: 1660 nM (active)
- Potency [15]: 132 nM (active)
- Potency [16]: 148 nM (active)

Compound: CCOP(=O)(OCC)C(C)NC(=O)N(CCCl)N=O (stereo not given)
- Potency [1]: inactive
- Potency [2]: inactive
- Potency [6]: inactive
- Potency [7]: inactive
- Potency [18]: inactive
- Potency [8]: inactive
- Potency [9]: inactive
- Potency [10]: inactive
- Potency [11]: inactive
- Potency [13]: inactive
- Potency [14]: inactive
- Potency [16]: inactive

Compound: CC(C)(O)C(=O)Nc1ccc([N+](=O)[O-])c(C(F)(F)F)c1
- Potency [1]: inactive
- Potency [2]: inactive
- Potency [6]: inactive
- Potency [7]: 7430 nM (active)
- Potency [8]: 11800 nM (active)
- Potency [9]: inactive
- Potency [10]: 23500 nM (active)
- Potency [11]: 18700 nM (active)
- Potency [13]: 20900 nM (active)
- Potency [15]: 7430 nM (active)

Compound: COc1ccc(N(C(=O)Oc2c(C)cccc2C)c2ccnc(Nc3ccc(N4CCN(C)CC4)cc3)n2)c(OC)c1
- Potency [1]: inactive
- Potency [2]: inactive
- outcome [3]: inactive
- outcome [17]: inactive
- outcome [5]: inactive
- Potency [6]: 2640 nM (active)
- Potency [7]: 4180 nM (active)
- Potency [18]: 743 nM (active)
- Potency [8]: 1480 nM (active)
- Potency [10]: 7430 nM (active)
- Potency [11]: 2640 nM (active)
- Potency [19]: 2640 nM (active)
- Potency [15]: 1480 nM (active)
- Potency [16]: 18700 nM (active)

Compound: O=C(Nc1ccncc1)C(=O)c1cn(Cc2ccc(Cl)cc2)c2ccccc12
- Potency [1]: inactive
- Potency [2]: inactive
- Potency [6]: 16.6 nM (active)
- Potency [7]: 16.6 nM (active)
- Potency [18]: 3720 nM (active)
- Potency [8]: 16.6 nM (active)
- Potency [9]: 74.3 nM (active)
- Potency [10]: 41.8 nM (active)
- Potency [12]: 18.7 nM (active)
- Potency [14]: 14.8 nM (active)
- Potency [19]: 16.6 nM (active)
- Potency [15]: 13.2 nM (active)

Compound: O=S(=O)(CC1CS1)c1ccc(Oc2ccccc2)cc1 (stereo not given)
- Potency [1]: inactive
- Potency [2]: inactive
- Potency [18]: 20900 nM (active)
- Potency [10]: inactive
- Potency [13]: 14800 nM (active)
- Potency [14]: 16600 nM (active)
- Potency [19]: inactive
- Potency [15]: 14800 nM (active)
- Potency [16]: 11800 nM (active)
